Measured values published in PubChem BioAssay (NCATS).
Results filed as inconclusive are left out. A call without a number means that no potency is given here. Active and inactive are the calls of the source. Calls follow the shape of the dose curve; as a rule, active = well fitted inhibition curve with a large enough effect; inconclusive = small, poorly fitted or top-dose-only effect; inactive = flat fitted curve, though single readings scatter.

Assay: P-glycoprotein substrates identified in KB-8-5-11 adenocarcinoma cell line, qHTS therapeutic library screen (AID 1346987); also: nearly all actives have a fitted effect of over 65% in size
Conditions: KB-8-5-11 (P-gp overexpressing) viability, CellTiter-Glo, 72 h; series mostly up to 44.5 µM
Procedure, shortened: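 KB-8-5-11: colchicine-selected sub-line of KB-3-1 over-expressing P-gp; assay medium lacked colchicine. 72 h drug exposure at 37 degree C, CellTiter-Glo.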

Structure (SMILES)	Potency	outcome
CC(C)c1ccc2c(c1)CCC1[C@](C)(C(=O)O)CCC[C@]21C (some centres not stated)	inactive	
COc1ccc(S(=O)(=O)Nc2nc(-c3cccc([N+](=O)[O-])c3)cs2)cc1OC	inactive	
CC(=O)O[C@@H]1C(O)C[C@@]2(C)C(CC[C@@H](C)C23Cc2c(O)cc4c(c2O3)CNC4=O)C1(C)C (some centres not stated)	inactive	
O=C(/C=C/c1ccccc1)OC[C@H]1O[C@@H](OC(=O)c2cc(O)c(O)c(O)c2)[C@H](O)[C@@H](O)[C@@H]1O	inactive	
CC1C2=CC(=O)OC2(O)CC2C1C(OC(=O)c1ccccc1)C(OC(=O)c1ccccc1)C1(O)C2(C)CCC(O)C1(C)C(=O)O (configuration not stated)	inactive	
CCCC(C(=O)O)c1c(C)nc2ccc(Cl)cc2c1-c1ccccc1 (configuration not stated)	inactive	
C=C1CC2C3(C)C=CC(=O)OC(C)(C)C3CC(OC(C)=O)C2(C)C2C(=O)OC(C)C(=O)C12C (configuration not stated)	inactive	
CC(C)C(O)(CO)CCO[C@@H]1O[C@H](CO[C@H]2OC[C@](O)(CO)[C@H]2O)[C@@H](O)[C@H](O)[C@H]1O (some centres not stated)	inactive	
CC(=O)/C=C/C1(O)C(C)CC(O[C@@H]2O[C@H](CO)[C@@H](O)[C@H](O)[C@H]2O)CC1(C)C (some centres not stated)	inactive	
CC1C(=O)OCC2=CC[N+]3([O-])CCC(OC(=O)C(C)(O)C1(C)O)C23 (configuration not stated)	inactive	
COC(=O)C1=COC(O[C@@H]2O[C@H](CO)[C@@H](O)[C@H](O)[C@H]2O)C2C(C)C(=O)CC12 (some centres not stated)	inactive	
CCC/C=C1\OC(=O)C2=C1CCC(O)C2O (configuration not stated)	inactive	
C/C(=C\C1CCC(C)C2CCC3(C)OC123)C(=O)O (configuration not stated)	inactive	
C=C1C[C@@]2(O)O[C@@]3(C[C@H]2C(C)C)[C@@H](C)CC[C@@H]13	inactive	
C/C=C1/CC2C(=O)Nc3cc(O)c(OC)cc3C(=O)N2C1 (configuration not stated)	inactive	
COC(=O)C1C(c2ccc(O)cc2)C(C(=O)O)C1c1ccc(O)cc1 (configuration not stated)	inactive	

Structure (SMILES)	Potency	outcome
C=C(C)C1CCC2(C(=O)OC3OC(COC4OC(CO)C(O)C(O)C4O)C(OC4OC(C)C(O)C(O)C4O)C(O)C3O)CCC3(C(=O)O)C(CCC4C5(C)CCC(=O)C(C)(C)C5CCC43C)C12 (configuration not stated)		inactive [at 9.29 µM]
CC(C)[C@@](O)(c1ccc2cc(OC(F)F)c(OC(F)F)cc2c1)c1cn[nH]n1	inactive	
CC1(C)CC[C@]2(C(=O)O)CC[C@]3(C)C(=CCC4[C@@]5(C)CC[C@H](O)C(C)(C)C5CC[C@]43C)C2C1 (some centres not stated)	inactive	
c1cc(-c2cc(C3CCNCC3)[nH]n2)ccn1	inactive	
CC1(C)CCC[C@]2(C)C1CC=C(CO)[C@H]2CC/C(=C/CO)CO (some centres not stated)	inactive	
C=C1CC[C@@H]2[C@@](C)(CO[C@@H]3O[C@H](CO)[C@@H](O)[C@H](O)[C@H]3O)[C@H](O)CC[C@@]2(C)[C@@H]1CC/C(C)=C/CO[C@@H]1O[C@H](CO)[C@@H](O)[C@H](O)[C@H]1O	inactive	
O=C(Cc1ccccc1)OC[C@H]1O[C@H](O[C@H]2O[C@H](CO)[C@@H](O)[C@H](O)[C@H]2O)[C@H](O)[C@@H](O)[C@@H]1O	inactive	
CC[C@H]1OC(=O)[C@H](C)[C@@H](O[C@H]2C[C@@](C)(OC)[C@@H](O)[C@H](C)O2)C(C)[C@@H](O[C@@H]2O[C@H](C)C[C@H](N(C)C)[C@H]2O)[C@](C)(O)C[C@@H](C)CN(C)[C@H](C)[C@@H](O)[C@]1(C)O (some centres not stated)	inactive	
NC(=O)[C@@H]1CC[C@H](c2ccc(OCc3ccccc3F)cc2)N1	inactive	
CC(=O)c1ccc(O[C@@H]2O[C@H](CO[C@@H]3OC[C@@H](O)[C@H](O)[C@H]3O)[C@@H](O)[C@H](O)[C@H]2O)cc1	inactive	
COc1ccc(OC2OC(CO[C@@H]3O[C@@H](C)[C@H](O)[C@@H](O)[C@H]3O)C(O)C(O)C2O)cc1OC (some centres not stated)	inactive	
COc1ccc(C2OCC3C(c4cc(OC)c5c(c4)OCO5)OCC23)cc1OC (configuration not stated)	inactive	
COC(=O)C1C(O)CCC2CN3CCc4c([nH]c5ccccc45)C3CC21 (configuration not stated)	inactive	
O=C(C1OC1/C=C/c1ccc2c(c1)OCO2)N1CCCCC1 (configuration not stated)	inactive	
CCCN1CCC[C@@H](c2cccc(S(C)(=O)=O)c2)C1	inactive	
CCC(C)C1NC(=O)C2C(C)CCN2C(=O)C(CC(O)CO)OC(=O)CCNC(=O)C(C)N(C)C(=O)C(C(C)C)N(C)C1=O (configuration not stated)	inactive	
